Source: PMC9911399, “Two distinct binding modes provide the RNA-binding protein RbFox with extraordinary sequence specificity”
Positions count from the first letter of the chain named. Whole data set: some 16,000 sequences, median “ka relative to ugcaugu” near 0.0091, cut for the highest 2% near 0.032. The list comes from a sample in which the highest values are over-represented; it also holds similar and randomly drawn sequences.

T1: RBFOX1 RRM (Homo sapiens, UniProt Q9NWB1 109-208)
T1 sequence: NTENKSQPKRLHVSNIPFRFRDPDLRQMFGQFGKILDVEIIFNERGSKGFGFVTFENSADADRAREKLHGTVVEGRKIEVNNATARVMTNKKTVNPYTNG

B1: UAACCGC (DNA:RNA)
RNA: GGGAGACCGGAAUUCAGAUUGUCCUAACCGCUUAAAUCCCGUCGUAGCCACCA
DNA 1: CAATCTGAATTCCGGTCTCCC
DNA 2: TGGTGGCTACGACGGGATT
B2: CAACUUU (DNA:RNA)
RNA: B1 RNA with U25C, C29U, G30U, C31U
DNA 1: CAATCTGAATTCCGGTCTCCC
DNA 2: TGGTGGCTACGACGGGATT
B3: UUGCAAU (DNA:RNA)
RNA: B1 RNA with A26U, A27G, C29A, G30A, C31U
DNA 1: CAATCTGAATTCCGGTCTCCC
DNA 2: TGGTGGCTACGACGGGATT
B4: CACCGUG (DNA:RNA)
RNA: B1 RNA with U25C, A27C, C29G, G30U, C31G
DNA 1: CAATCTGAATTCCGGTCTCCC
DNA 2: TGGTGGCTACGACGGGATT
B5: AGUCCAG (DNA:RNA)
RNA: B1 RNA with U25A, A26G, A27U, G30A, C31G
DNA 1: CAATCTGAATTCCGGTCTCCC
DNA 2: TGGTGGCTACGACGGGATT
B6: AGGCAGA (DNA:RNA)
RNA: B1 RNA with U25A, A26G, A27G, C29A, C31A
DNA 1: CAATCTGAATTCCGGTCTCCC
DNA 2: TGGTGGCTACGACGGGATT
B7: AGAGAAG (DNA:RNA)
RNA: B1 RNA with U25A, A26G, C28G, C29A, G30A, C31G
DNA 1: CAATCTGAATTCCGGTCTCCC
DNA 2: TGGTGGCTACGACGGGATT
B8: GUCCGGG (DNA:RNA)
RNA: B1 RNA with U25G, A26U, A27C, C29G, C31G
DNA 1: CAATCTGAATTCCGGTCTCCC
DNA 2: TGGTGGCTACGACGGGATT
B9: GUCGGGU (DNA:RNA)
RNA: B1 RNA with U25G, A26U, A27C, C28G, C29G, C31U
DNA 1: CAATCTGAATTCCGGTCTCCC
DNA 2: TGGTGGCTACGACGGGATT
B10: ACCGGGU (DNA:RNA)
RNA: B1 RNA with U25A, A26C, A27C, C28G, C29G, C31U
DNA 1: CAATCTGAATTCCGGTCTCCC
DNA 2: TGGTGGCTACGACGGGATT
B11: GGGAGUU (DNA:RNA)
RNA: GGGAGACCGGAAUUCAGAUUGUCCGGGAGUUUUAAAUCCCGUCGUAGCCACCA
DNA 1: CAATCTGAATTCCGGTCTCCC
DNA 2: TGGTGGCTACGACGGGATT
B12: CGGGUUU (DNA:RNA)
RNA: B11 RNA with G25C, A28G, G29U
DNA 1: CAATCTGAATTCCGGTCTCCC
DNA 2: TGGTGGCTACGACGGGATT
B13: GGAGUUU (DNA:RNA)
RNA: B11 RNA with G27A, A28G, G29U
DNA 1: CAATCTGAATTCCGGTCTCCC
DNA 2: TGGTGGCTACGACGGGATT
B14: GGGUUUU (DNA:RNA)
RNA: B11 RNA with A28U, G29U
DNA 1: CAATCTGAATTCCGGTCTCCC
DNA 2: TGGTGGCTACGACGGGATT
B15: GGGGAGU (DNA:RNA)
RNA: B11 RNA with A28G, G29A, U30G
DNA 1: CAATCTGAATTCCGGTCTCCC
DNA 2: TGGTGGCTACGACGGGATT
B16: GGGUUUG (DNA:RNA)
RNA: B11 RNA with A28U, G29U, U31G
DNA 1: CAATCTGAATTCCGGTCTCCC
DNA 2: TGGTGGCTACGACGGGATT
B17: CCGGGUU (DNA:RNA)
RNA: B11 RNA with G25C, G26C, A28G
DNA 1: CAATCTGAATTCCGGTCTCCC
DNA 2: TGGTGGCTACGACGGGATT
B18: GGGUUGU (DNA:RNA)
RNA: B11 RNA with A28U, G29U, U30G
DNA 1: CAATCTGAATTCCGGTCTCCC
DNA 2: TGGTGGCTACGACGGGATT
B19: GUUUGGG (DNA:RNA)
RNA: B11 RNA with G26U, G27U, A28U, U30G, U31G
DNA 1: CAATCTGAATTCCGGTCTCCC
DNA 2: TGGTGGCTACGACGGGATT
B20: UAAUAUG (DNA:RNA)
RNA: B1 RNA with C28U, C29A, G30U, C31G
DNA 1: CAATCTGAATTCCGGTCTCCC
DNA 2: TGGTGGCTACGACGGGATT
B21: AGGACGU (DNA:RNA)
RNA: B11 RNA with G25A, G29C, U30G
DNA 1: CAATCTGAATTCCGGTCTCCC
DNA 2: TGGTGGCTACGACGGGATT
B22: GAUCGUC (DNA:RNA)
RNA: B11 RNA with G26A, G27U, A28C, U31C
DNA 1: CAATCTGAATTCCGGTCTCCC
DNA 2: TGGTGGCTACGACGGGATT
B23: AUUACAA (DNA:RNA)
RNA: B11 RNA with G25A, G26U, G27U, G29C, U30A, U31A
DNA 1: CAATCTGAATTCCGGTCTCCC
DNA 2: TGGTGGCTACGACGGGATT
B24: CCUAUUU (DNA:RNA)
RNA: B11 RNA with G25C, G26C, G27U, G29U
DNA 1: CAATCTGAATTCCGGTCTCCC
DNA 2: TGGTGGCTACGACGGGATT
B25: CUUAUAA (DNA:RNA)
RNA: B11 RNA with G25C, G26U, G27U, G29U, U30A, U31A
DNA 1: CAATCTGAATTCCGGTCTCCC
DNA 2: TGGTGGCTACGACGGGATT
B26: CGGGUAA (DNA:RNA)
RNA: B11 RNA with G25C, A28G, G29U, U30A, U31A
DNA 1: CAATCTGAATTCCGGTCTCCC
DNA 2: TGGTGGCTACGACGGGATT
B27: CAGCGAG (DNA:RNA)
RNA: B11 RNA with G25C, G26A, A28C, U30A, U31G
DNA 1: CAATCTGAATTCCGGTCTCCC
DNA 2: TGGTGGCTACGACGGGATT
B28: GCGGGGU (DNA:RNA)
RNA: B11 RNA with G26C, A28G, U30G
DNA 1: CAATCTGAATTCCGGTCTCCC
DNA 2: TGGTGGCTACGACGGGATT
B29: CGGGGUU (DNA:RNA)
RNA: B11 RNA with G25C, A28G
DNA 1: CAATCTGAATTCCGGTCTCCC
DNA 2: TGGTGGCTACGACGGGATT
B30: GGGGUUU (DNA:RNA)
RNA: B11 RNA with A28G, G29U
DNA 1: CAATCTGAATTCCGGTCTCCC
DNA 2: TGGTGGCTACGACGGGATT
B31: GGGGGGU (DNA:RNA)
RNA: B11 RNA with A28G, U30G
DNA 1: CAATCTGAATTCCGGTCTCCC
DNA 2: TGGTGGCTACGACGGGATT
B32: GCGGGUU (DNA:RNA)
RNA: B11 RNA with G26C, A28G
DNA 1: CAATCTGAATTCCGGTCTCCC
DNA 2: TGGTGGCTACGACGGGATT
B33: GGUUUUU (DNA:RNA)
RNA: B11 RNA with G27U, A28U, G29U
DNA 1: CAATCTGAATTCCGGTCTCCC
DNA 2: TGGTGGCTACGACGGGATT
B34: CGGGGGU (DNA:RNA)
RNA: B11 RNA with G25C, A28G, U30G
DNA 1: CAATCTGAATTCCGGTCTCCC
DNA 2: TGGTGGCTACGACGGGATT
B35: CCGGGGU (DNA:RNA)
RNA: B11 RNA with G25C, G26C, A28G, U30G
DNA 1: CAATCTGAATTCCGGTCTCCC
DNA 2: TGGTGGCTACGACGGGATT
B36: GGGGGUU (DNA:RNA)
RNA: B11 RNA with A28G
DNA 1: CAATCTGAATTCCGGTCTCCC
DNA 2: TGGTGGCTACGACGGGATT

biological target: T1, RBFOX1 RRM; assay: EMSA; HiTS-Eq, 1 nM pool, 10 min; buffer printed only for the single-RNA assays: 10 mM Tris pH 7.5, 150 mM NaCl, 3.4 mM EDTA, 0.001% NP-40, 30 C; conditions: tags: His6 N-terminal (pET28a); label: 5' 32P
Outline: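 These values rest on relative association constants, computed from read-count changes of each RNA species versus the control reaction and normalised to the cognate motif. Reads came from free RNA recovered by 8% native PAGE after purified RbFox RRM (wild type or mutant) at increasing concentrations was equilibrated for 10 min in 50 µL with 1 nM of a 5′-radiolabelled pool with 7 randomized nucleotides and DNA-annealed flanks.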

Binder	binding signal
B1	0.0039 KA relative to UGCAUGU
B2	0.000994 KA relative to UGCAUGU
B3	0.0162 KA relative to UGCAUGU
B4	0.0057 KA relative to UGCAUGU
B5	0.00711 KA relative to UGCAUGU
B6	0.00971 KA relative to UGCAUGU
B7	0.00984 KA relative to UGCAUGU
B8	0.00708 KA relative to UGCAUGU
B9	0.0137 KA relative to UGCAUGU
B10	0.013 KA relative to UGCAUGU
B11	0.0324 KA relative to UGCAUGU
B12	0.0393 KA relative to UGCAUGU
B13	0.0247 KA relative to UGCAUGU
B14	0.0323 KA relative to UGCAUGU
B15	0.0316 KA relative to UGCAUGU
B16	0.0349 KA relative to UGCAUGU
B17	0.0196 KA relative to UGCAUGU
B18	0.0284 KA relative to UGCAUGU

Binder	binding signal
B19	0.0128 KA relative to UGCAUGU
B20	0.0114 KA relative to UGCAUGU
B21	0.0265 KA relative to UGCAUGU
B22	0.0199 KA relative to UGCAUGU
B23	0.000272 KA relative to UGCAUGU
B24	0.00115 KA relative to UGCAUGU
B25	0.00174 KA relative to UGCAUGU
B26	0.0192 KA relative to UGCAUGU
B27	0.00935 KA relative to UGCAUGU
B28	0.0285 KA relative to UGCAUGU
B29	0.0339 KA relative to UGCAUGU
B30	0.046 KA relative to UGCAUGU
B31	0.0254 KA relative to UGCAUGU
B32	0.0192 KA relative to UGCAUGU
B33	0.00799 KA relative to UGCAUGU
B34	0.0227 KA relative to UGCAUGU
B35	0.0122 KA relative to UGCAUGU
B36	0.0471 KA relative to UGCAUGU
